Test results taken from PubChem BioAssay (NCATS).
Values joined by “and” are separate entries in the source; they are usually repeats but may differ in a detail not shown here. Equal entries are not always repeated. Records with an inconclusive call do not appear. Active and inactive are the calls of the source. The call rests on the fitted dose curve; in most records, active means well fitted curve in the direction sought with a large enough effect; inconclusive means small, poorly fitted or top-dose-only effect, or another doubt; inactive means no such curve, though single readings can be large; an effect the other way counts as inactive or inconclusive.

Legend:
[1] = target: Cellular tumor antigen p53 (Homo sapiens) (UniProt P04637); experiment: Primary qHTS for small molecule compounds that upregulate eGFP-tagged delta133p53alpha (in N-terminal) cells. (AID 2060322); conditions: NCI-H358 eGFP-delta133p53alpha fluorescence, 24 h; activation: stronger effect = higher value; further: nearly all actives have a fitted effect of over 75% in size;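 on activation: cells pre-induced with doxycycline then dosed without doxycycline; series mostly up to about 56 µM; 0% = DMSO vehicle and 100% = reference activator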
Chain of Cellular tumor antigen p53 (Homo sapiens) (P04637 whole entry, looked up): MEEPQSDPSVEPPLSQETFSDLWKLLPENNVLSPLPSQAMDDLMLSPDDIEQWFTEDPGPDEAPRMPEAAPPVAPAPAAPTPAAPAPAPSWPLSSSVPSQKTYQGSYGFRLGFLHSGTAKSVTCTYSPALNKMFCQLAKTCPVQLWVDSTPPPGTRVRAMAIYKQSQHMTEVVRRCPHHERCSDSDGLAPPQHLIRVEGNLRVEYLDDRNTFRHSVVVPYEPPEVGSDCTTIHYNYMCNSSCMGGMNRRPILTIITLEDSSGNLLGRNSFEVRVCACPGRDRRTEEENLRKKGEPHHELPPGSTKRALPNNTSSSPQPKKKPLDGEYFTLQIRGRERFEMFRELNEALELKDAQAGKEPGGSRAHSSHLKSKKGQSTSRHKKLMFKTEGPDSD
Outline: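 NCI-H358 cells pre-induced 24 h with 10 ng/ml doxycycline for eGFP-delta133p53alpha, plated dox-free and exposed 24 h at 37C to titrated compounds. Fixed, Hoechst-stained; gated GFP peak intensity by laser scanning cytometry, normalized to DMSO (0%) and 57.5 uM 5-azacytidine (100%).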

[2] = BET inhibitor-based combinations targeting novel dependencies in MECOM-rearranged (r) AML: SET-2 cell line (AID 2202231); conditions: SET-2 AML cells viability, CellTiter-Glo luminescence, 48 h; viability: stronger effect = lower value, concentration not given here; further: nearly all actives have a fitted effect of over 35% in size;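 on viability: plate controls were DMSO treated cells for no effect and wells without cells for full effect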
Outline: (§1)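 Here, 11-point titrations of each agent were applied to 500 seeded cells and incubated 48 hr; CellTiter-Glo signal, scaled against DMSO and empty wells, was integrated as AUC, then Z-scored within the individual line.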

[3] = BET inhibitor-based combinations targeting novel dependencies in MECOM-rearranged (r) AML: MV-4-11 cell line (AID 2202233); further: nearly all actives have a fitted effect of over 45% in size
Outline: (§2)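 Normalized to DMSO and empty-well controls, the luminescence data from CellTiter-Glo after 48 hr drug exposure were fitted across 11 concentrations. Reported metrics are area under the dose-response curve and its Z-transformed form.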

[4] = BET inhibitor-based combinations targeting novel dependencies in MECOM-rearranged (r) AML: UCSD-AML1 cell line (AID 2202235); further: nearly all actives have a fitted effect of over 40% in size
Outline: as §2

[5] = BET inhibitor-based combinations targeting novel dependencies in MECOM-rearranged (r) AML: AML-194 cell line (AID 2202237; further: nearly all actives have a fitted effect of over 40% in size)
Outline: as §1

[6] = BET inhibitor-based combinations targeting novel dependencies in MECOM-rearranged (r) AML: HNT-34 cell line (AID 2202234); further: nearly all actives have a fitted effect of over 35% in size
Outline: as §2

[7] = BET inhibitor-based combinations targeting novel dependencies in MECOM-rearranged (r) AML: AML-191 cell line (AID 2202236; further: nearly all actives have a fitted effect of over 35% in size)
Outline: as §1

[8] = BET inhibitor-based combinations targeting novel dependencies in MECOM-rearranged (r) AML: OCI-AML3 cell line (AID 2202232); conditions: Potency: OCI-AML3 viability; further: nearly all actives have a fitted effect of over 35% in size
Outline: as §1
Potency means the concentration at half of the fitted maximal effect.

c1coc(CNc2ncnc3nc[nH]c23)c1
inactive: activation [1] -14.3% | viability [2] 107% | Potency [3] | Potency [4] | Potency [5]

CCOc1ccccc1N=Nc1c(C)[nH]n(-c2nc(-c3ccccc3)cs2)c1=O
inactive: activation [1] 25.3% | viability [2] 118% | Potency [3] | Potency [6] | Potency [4] | Potency [5]

N[C@H](CSC(c1ccccc1)(c1ccccc1)c1ccccc1)C(=O)O
inactive: activation [1] -3.21% | viability [2] 109% | Potency [3] | Potency [4] | Potency [5]

O=C(O)c1nc(=O)[nH]c(=O)[nH]1
inactive: activation [1] 3.67% | viability [2] 105% | Potency [3] | Potency [6] | Potency [7] | Potency [5]

CC1=C(CC(=O)O)c2cc(F)ccc2C1=Cc1ccc(S(C)=O)cc1 (centres undefined)
active: Potency [3] 18.6 µM | Potency [6] 18.6 µM
inactive: activation [1] -21.9% | viability [2] 104% | Potency [4] | Potency [5]

O=C1NCCc2[nH]c(-c3ccncc3)cc21
active: Potency [1] 7.69 µM | Potency [2] 3.72 µM | Potency [3] 1.86 µM | Potency [4] 2.63 µM | Potency [7] 1.66 µM | Potency [5] 2.63 µM

CC1(C)CCC2=C(O1)c1ccccc1C(=O)C2=O
active: Potency [2] 18.6 µM | Potency [3] 18.6 µM | Potency [6] 16.6 µM | Potency [4] 9.34 µM | Potency [5] 26.3 µM
inactive: activation [1] -0.948%

C=Cc1c(C)c2cc3nc(cc4[nH]c(cc5nc(cc1[nH]2)C(C)=C5CCC(=O)O)c(CCC(=O)OC)c4C)[C@@]1(C)C3=CC=C(C(=O)OC)[C@H]1C(=O)OC
active: Potency [3] 26.3 µM | Potency [6] 18.6 µM
inactive: activation [1] 9.63% | viability [2] 97.6% | Potency [4] | Potency [7] | Potency [5]

Cc1nnc(NS(=O)(=O)c2ccc(N)cc2)s1
inactive: activation [1] -14.2% and -3.76% | viability [2] 113% | Potency [3] | Potency [6] | Potency [4] | Potency [7] | Potency [5]

CCN(CC)CCCC(C)Nc1nc(C)cc(Nc2ccc3nc(C)cc(N)c3c2)n1 (centres undefined)
active: Potency [3] 29.5 µM
inactive: activation [1] 4.87% | viability [2] 116% | Potency [4] | Potency [7] | Potency [5]

COCCCOc1cc(C[C@@H](C[C@H](N)[C@@H](O)C[C@H](C(=O)NCC(C)(C)C(N)=O)C(C)C)C(C)C)ccc1OC
inactive: activation [1] -7.53% and 23.3% | viability [2] 124% | Potency [3] | Potency [6] | Potency [4] | Potency [7] | Potency [5]

COC(c1ccccc1)(c1ccccc1)[C@H](Oc1nc(C)cc(C)n1)C(=O)O
inactive: activation [1] -19.8% and -2.24% | viability [2] 106% | Potency [3] | Potency [6] | Potency [4] | Potency [5]

Cc1ccc(C(C)(O)c2nc3ccccc3s2)c(C)c1 (centres undefined)
active: Potency [2] 13.2 µM | Potency [3] 18.6 µM
inactive: activation [1] 5.91% | Potency [4] | Potency [7] | Potency [5]

C[C@]12CC[C@@H]3c4ccc(O)cc4C[C@@H](CCCCCCCCCS(=O)CCCC(F)(F)C(F)(F)F)[C@H]3[C@H]1CC[C@H]2O (some centres undefined)
active: Potency [2] 4.68 µM | Potency [3] 9.34 µM
inactive: activation [1] -2.43% | Potency [4] | Potency [5]

C#C[C@]1(O)CC[C@H]2[C@@H]3CCC4=CC(=O)CC[C@@H]4[C@H]3CC[C@@]21CC
inactive: activation [1] -5.86% | viability [2] 103% | Potency [6] | Potency [5]
active: Potency [3] 13.2 µM

O=c1[nH]c(=O)n([C@H]2C[C@H](O)[C@@H](CO)O2)cc1I
inactive: activation [1] -6.69%
active: Potency [2] 3.72 µM | Potency [3] 18.6 µM | Potency [4] 20.9 µM | Potency [5] 16.6 µM

Fc1ccc(Cl)cc1-c1nc(Nc2ccncc2)c2nccnc2n1
inactive: activation [1] 0.772% | viability [2] 110% | Potency [3] | Potency [6] | Potency [4] | Potency [7] | Potency [5]

CN1CCN(c2ncc(-c3cc(Cl)cc(Cl)c3Cl)c(N)n2)CC1
active: Potency [2] 23.5 µM | Potency [3] 8.33 µM | Potency [7] 16.6 µM
inactive: activation [1] 4.6% | Potency [4]

C=C1c2cccc(O)c2C(O)=C2C(=O)[C@@]3(O)C(O)=C(C(N)=O)C(=O)[C@@H](N(C)C)[C@@H]3[C@@H](O)[C@H]12
inactive: activation [1] 22.8% | viability [2] 86.7% | Potency [3] | Potency [4] | Potency [5]

O=c1c(O)c(-c2ccc(O)cc2)oc2cc(O)cc(O)c12
inactive: activation [1] 36.9% | viability [2] 105% | Potency [4]
active: Potency [3] 9.34 µM | Potency [7] 14.8 µM

O=C(NCCS(=O)(=O)c1ccc(C(F)(F)F)cn1)c1ccc(Cl)cc1
inactive: activation [1] 6.23% | viability [2] 108% | Potency [3] | Potency [6] | Potency [7] | Potency [5]

CCN(c1ccccc1)c1cc(NC)[n+](C)c(C)n1
inactive: activation [1] 3.67% | viability [2] 117% | Potency [3] | Potency [6] | Potency [4] | Potency [7] | Potency [5]

CC(=O)NC(CS)C(=O)O (centres undefined)
inactive: activation [1] 60.6% | viability [2] 104% | Potency [3] | Potency [6] | Potency [4] | Potency [5]

Cc1cc(Nc2cc(NC(=O)c3c(Cl)cccc3Cl)ccn2)nc(N)n1
active: Potency [1] 34.3 µM | Potency [2] 3.32 µM | Potency [3] 0.332 µM | Potency [6] 0.296 µM | Potency [4] 0.296 µM | Potency [7] 0.263 µM | Potency [5] 0.332 µM

CN(Cc1cc(Br)cc(Br)c1N)C1CCCCC1
inactive: activation [1] -11.7% and 14.8% | viability [2] 102% | Potency [3] | Potency [6] | Potency [4] | Potency [7] | Potency [5]

O=C(O)c1ccc(-c2c[nH]c3ncc(-c4ccccc4)cc23)cc1C1CCCC1
inactive: activation [1] -17.5% | viability [2] 89.8% | Potency [4]
active: Potency [3] 2.95 µM

Nc1[nH]c(=O)ncc1F
inactive: activation [1] 10.9% and -17.3% | viability [2] 119% | Potency [3] | Potency [6] | Potency [4] | Potency [7] | Potency [5]

Cc1cc(O)c2c(c1)C(=O)c1cccc(O)c1C2=O
inactive: activation [1] 32.6% | viability [2] 116% | Potency [3] | Potency [6] | Potency [4] | Potency [7] | Potency [5]

C[Se]CCC(N)C(=O)O (centres undefined)
inactive: activation [1] -7.89% | viability [2] 105% | Potency [3] | Potency [6] | Potency [4] | Potency [7] | Potency [5]

CCCc1nc2c(C)cc(-c3nc4ccccc4n3C)cc2n1Cc1ccc(-c2ccccc2C(=O)O)cc1
inactive: activation [1] -6.69% and 11.8% | viability [2] 120% | Potency [3] | Potency [6] | Potency [4] | Potency [7] | Potency [5]

CN(C)CCc1c[nH]c2ccc(CS(=O)(=O)N3CCCC3)cc12
inactive: activation [1] -5.58% | viability [2] 115% | Potency [3] | Potency [6] | Potency [4] | Potency [7] | Potency [5]

CNC(=O)[C@H](Cc1ccccc1)NC(=O)[C@H](CC(C)C)[C@H](CSc1cccs1)C(=O)NO
active: Potency [3] 7.42 µM | Potency [7] 13.2 µM
inactive: activation [1] -8.09% | viability [2] 98.9% | Potency [4] | Potency [5]

Cc1ccc(S(=O)(=O)NC(=O)NN2CC3CCCC3C2)cc1 (centres undefined)
inactive: activation [1] 8.47% and 8.97% | viability [2] 120% | Potency [3] | Potency [6] | Potency [4] | Potency [7] | Potency [5]

O=C(/C=C\n1cnc(-c2cc(C(F)(F)F)cc(C(F)(F)F)c2)n1)NNc1cnccn1
inactive: activation [1] 24.8%
active: Potency [2] 0.742 µM | Potency [3] 0.525 µM | Potency [6] 0.934 µM | Potency [4] 0.372 µM | Potency [7] 0.468 µM | Potency [5] 0.372 µM

NC(=O)c1ccc(I)c([N+](=O)[O-])c1
inactive: activation [1] 13.8% | viability [2] 105% | Potency [4] | Potency [5]
active: Potency [3] 16.6 µM

C[N+]1(C)[C@@H]2CC(OC(=O)[C@H](CO)c3ccccc3)C[C@H]1[C@@H]1O[C@@H]12 (some centres undefined)
inactive: activation [1] -7.53% | viability [2] 116% | Potency [3] | Potency [6] | Potency [4] | Potency [7] | Potency [5]

CCOC(=O)O[C@]1(C(=O)OCCl)CC[C@H]2[C@@H]3CCC4=CC(=O)C=C[C@]4(C)[C@H]3[C@@H](O)C[C@@]21C
active: Potency [2] 1.05 µM
inactive: activation [1] -7.34% | Potency [3] | Potency [6] | Potency [5]

CC(C)Oc1ccc2c(=O)c(-c3ccccc3)coc2c1
inactive: activation [1] -6.21% and -9.21% and 6.6% | viability [2] 108% | Potency [3] | Potency [6] | Potency [4] | Potency [5]

Cn1c(=O)c2c(ncn2CC(O)CO)n(C)c1=O (centres undefined)
inactive: activation [1] 5.02% and 16.6% | viability [2] 118% | Potency [3] | Potency [6] | Potency [4] | Potency [7] | Potency [5]

Oc1cc2c(cc1O)C1c3ccc(O)c(O)c3OCC1(O)C2 (centres undefined)
inactive: activation [1] -7.38%
active: Potency [8] 23.5 µM | Potency [3] 23.5 µM

CC(COc1ccccc1)N(CCCl)Cc1ccccc1 (centres undefined)
active: Potency [6] 16.6 µM
inactive: activation [1] -9.21% and 7.69% | viability [2] 99.7% | Potency [4] | Potency [7] | Potency [5]

COc1ccc(C[C@@H](C)[C@@H](C)Cc2ccc(OC)c(OC)c2)cc1OC
active: Potency [2] 18.6 µM | Potency [7] 18.6 µM
inactive: activation [1] 11.5% | Potency [6] | Potency [4]

COc1cc([C@H]2Oc3cc([C@H]4Oc5cc(O)cc(O)c5C(=O)[C@@H]4O)ccc3O[C@@H]2CO)ccc1O
inactive: activation [1] -20.1% | viability [2] 119% | Potency [5]

C[C@]12CCC3c4ccc(O)cc4CCC3C1CCC2=O (some centres undefined)
inactive: activation [1] -0.196% | viability [2] 99.9% | Potency [7] | Potency [5]
active: Potency [4] 26.3 µM

NC(=O)c1ccc(-c2nc(-c3ccc4c(c3)OCCO4)c(-c3ccccn3)[nH]2)cc1
inactive: activation [1] -1.5% | viability [2] 104% | Potency [5]

COC(=O)[C@H](c1ccccc1Cl)N1CCc2sccc2C1
inactive: activation [1] 12.2% | viability [2] 110% | Potency [6] | Potency [4] | Potency [7] | Potency [5]
